Values without a mark were called inactive. Inconclusive results are not listed. Entries that show only a call come without a potency. The source made the active and inactive calls. Calls follow the shape of the dose curve; as a rule, active = well fitted curve in the direction sought with a large enough effect in the repeat runs; inconclusive = weak or mixed curves; inactive = no such curve, though single readings can be large; an effect the other way counts as inactive or inconclusive.
Experiments:
[1] = qHTS RealTime-Glo MT Cell Viability Assay in HEK293 cells - 16 hour (AID 1224872); also: nearly all actives have a fitted effect of over 50% in size; also: potency is read from the fitted curve at half-maximal effect
In short: (§1)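 Homogeneous bioluminescent viability format in HEK293 cells (600 cells/well). Following 5 h at 37 C/5% CO2, 23 nL compound was pintooled; the signal was measured repeatedly during 40 h incubation.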

[2] = qHTS RealTime-Glo MT Cell Viability Assay in HepG2 cells - 8 hour (AID 1224873); also: nearly all actives have a fitted effect of over 55% in size
In short: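 HepG2 cells mixed with RealTime-Glo MT reagents (NanoLuc plus cell-permeant prosubstrate) were seeded at 600 cells/well, incubated 5 h at 37 C/5% CO2, then pinned with compounds in DMSO; nonlytic luminescence tracked viability during 40 h treatment.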

[3] = qHTS RealTime-Glo MT Cell Viability Assay in HEK293 cells - 40 hour (AID 1224874); conditions: RealTime-Glo luminescence; max response: active compounds read low; also: nearly all actives have a fitted effect of over 50% in size; also: potency is read from the fitted curve at half-maximal effect
In short: (§2)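 Nonlytic bioluminescent viability monitoring. HEK293 at 600 cells/well with reagent; 5 h settle; compound transfer by pintool; plates held at 37 C and read at set time points.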

[4] = A CellTox Green Cytotoxicity Assay to monitor cytotoxicity in HepG2 cells - 16 hour (AID 1224876); also: nearly all actives have a fitted effect of over 45% in size; also: potency is read from the fitted curve at half-maximal effect
In short: (§3)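 Real-time, homogeneous cytotoxicity readout: dead-cell DNA staining by CellTox Green in HepG2 monolayers, fluorescence measured at timed intervals up to 40 h of continuous compound exposure.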

[5] = qHTS RealTime-Glo MT Cell Viability Assay in HepG2 cells - 32 hour (AID 1224877); also: nearly all actives have a fitted effect of over 55% in size; also: potency is read from the fitted curve at half-maximal effect
In short: (§4)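 Cell number in HepG2 cultures estimated from NanoLuc luminescence generated by metabolic reduction of a prosubstrate by living cells. The homogeneous, nonlytic format allowed repeated reads at 0, 8, 16, 24, 32 and 40 h of compound exposure.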

[6] = A CellTox Green Cytotoxicity Assay to monitor cytotoxicity in HepG2 cells - 24 hour (AID 1224878); also: nearly all actives have a fitted effect of over 45% in size; also: potency is read from the fitted curve at half-maximal effect
In short: as §3

[7] = A CellTox Green Cytotoxicity Assay to monitor cytotoxicity in HepG2 cells - 40 hour (AID 1224879); also: nearly all actives have a fitted effect of over 40% in size; also: potency is read from the fitted curve at half-maximal effect
In short: as §3

[8] = qHTS RealTime-Glo MT Cell Viability Assay in HEK293 cells - 0 hour (AID 1224880); also: top concentration of the series differs between compounds; nearly all actives have a fitted effect of over 45% in size
In short: as §2

[9] = A CellTox Green Cytotoxicity Assay to monitor cytotoxicity in HepG2 cells - 0 hour (AID 1224882); also: nearly all actives have a fitted effect of over 35% in size
In short: as §3

[10] = A CellTox Green Cytotoxicity Assay to monitor cytotoxicity in HepG2 cells - 32 hour (AID 1224883); also: nearly all actives have a fitted effect of over 50% in size; also: potency is read from the fitted curve at half-maximal effect
In short: as §3

[11] = A CellTox Green Cytotoxicity Assay to monitor cytotoxicity in HEK293 cells - 8 hour (AID 1224884); also: nearly all actives have a fitted effect of over 35% in size
In short: (§5)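 Cytotoxicity was tracked continuously in HEK293 cells by a DNA-binding dye excluded from viable cells. Compounds were transferred in DMSO 5 h after seeding; fluorescence was recorded at intervals up to 40 h.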

[12] = qHTS RealTime-Glo MT Cell Viability Assay in HepG2 cells - 16 hour (AID 1224885); also: nearly all actives have a fitted effect of over 50% in size
In short: as §4

[13] = qHTS RealTime-Glo MT Cell Viability Assay in HEK293 cells - 24 hour (AID 1224886); also: nearly all actives have a fitted effect of over 50% in size; also: potency is read from the fitted curve at half-maximal effect
In short: as §1

[14] = qHTS RealTime-Glo MT Cell Viability Assay in HepG2 cells - 0 hour (AID 1224889); also: nearly all actives have a fitted effect of over 50% in size
In short: as §4

[15] = A CellTox Green Cytotoxicity Assay to monitor cytotoxicity in HepG2 cells - 8 hour (AID 1224890); also: nearly all actives have a fitted effect of over 45% in size
In short: as §3

[16] = A CellTox Green Cytotoxicity Assay to monitor cytotoxicity in HEK293 cells - 32 hour (AID 1224881); also: nearly all actives have a fitted effect of over 40% in size
In short: as §5

[17] = qHTS RealTime-Glo MT Cell Viability Assay in HEK293 cells - 8 hour (AID 1224887)
In short: as §2

[18] = A CellTox Green Cytotoxicity Assay to monitor cytotoxicity in HEK293 cells - 16 hour (AID 1224888); also: nearly all actives have a fitted effect of over 35% in size
In short: as §5

[19] = qHTS assay to identify small molecule antagonists of the estrogen receptor alpha (ER-alpha) signaling pathway using the BG1 cell line in the presence of 0.1 nM 17-beta-estradiol - cell viability counter screen (AID 1259241); also: nearly all actives have a fitted effect of over 40% in size; also: potency is read from the fitted curve at half-maximal effect
In short: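 VM7Luc4E2 cells (endogenous full-length ER-alpha, 4xERE-luciferase), cultured 5 days in charcoal-stripped serum, exposed to compounds with 0.1 nM 17beta-estradiol (final) for 22 hr at 37C. Viability read in same wells as live-cell protease fluorescence after 30 min.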

[20] = A CellTox Green Cytotoxicity Assay to monitor cytotoxicity in HEK293 cells - 24 hour (AID 1224875)
In short: as §5

## O=C(c1ccc(O)cc1)c1ccc(Cl)cc1
[1]
  Potency: 25.1 µM (active)
[2]
  Potency: inactive
[3]
  Potency: 25.1 µM (active)
[4]
  Potency: inactive
[5]
  Potency: inactive
[6]
  Potency: inactive
[7]
  Potency: inactive
[8]
  Potency: inactive
[9]
  Potency: inactive
[10]
  Potency: inactive
[11]
  Potency: inactive
[12]
  Potency: inactive
[13]
  Potency: 22.3 µM (active)
[14]
  Potency: inactive
[15]
  Potency: inactive

## CC(C)=CC=O
[1]
  Potency: inactive
[2]
  Potency: inactive
[3]
  max response: 12.5%
[4]
  Potency: inactive
[5]
  Potency: inactive
[6]
  Potency: inactive
[7]
  Potency: inactive
[8]
  Potency: inactive
[16]
  Potency: inactive
[9]
  Potency: inactive
[10]
  Potency: inactive
[11]
  Potency: inactive
[12]
  Potency: inactive
[13]
  Potency: inactive
[17]
  Potency: inactive
[18]
  Potency: inactive
[14]
  Potency: inactive
[15]
  Potency: inactive
[19]
  Potency: inactive

## CC(C)CCCCCOC(=O)CCCCC(=O)OCCCCCC(C)C
[1]
  Potency: inactive
[2]
  Potency: inactive
[3]
  max response: 3.71%
[4]
  Potency: inactive
[5]
  Potency: inactive
[6]
  Potency: inactive
[7]
  Potency: inactive
[8]
  Potency: inactive
[16]
  Potency: inactive
[9]
  Potency: inactive
[10]
  Potency: inactive
[11]
  Potency: inactive
[12]
  Potency: inactive
[13]
  Potency: inactive
[18]
  Potency: inactive
[14]
  Potency: inactive
[15]
  Potency: inactive

## CCCCN(CCCC)CCCOC(=O)c1ccc(N)cc1
[1]
  Potency: inactive
[2]
  Potency: inactive
[3]
  max response: -19.3%
[20]
  Potency: inactive
[5]
  Potency: inactive
[6]
  Potency: inactive
[8]
  Potency: inactive
[16]
  Potency: inactive
[9]
  Potency: inactive
[10]
  Potency: inactive
[11]
  Potency: inactive
[12]
  Potency: inactive
[13]
  Potency: inactive
[18]
  Potency: inactive
[14]
  Potency: inactive
[15]
  Potency: inactive
[19]
  Potency: inactive

## CCCCC(CC)CNCC(CC)CCCC (configuration not stated)
[1]
  Potency: inactive
[2]
  Potency: inactive
[3]
  max response: 8.85%
[4]
  Potency: inactive
[5]
  Potency: inactive
[6]
  Potency: inactive
[7]
  Potency: inactive
[8]
  Potency: inactive
[16]
  Potency: inactive
[9]
  Potency: inactive
[10]
  Potency: inactive
[11]
  Potency: inactive
[12]
  Potency: inactive
[17]
  Potency: inactive
[18]
  Potency: inactive
[14]
  Potency: inactive
[15]
  Potency: inactive

## CNCCCC1c2ccccc2C=Cc2ccccc21
[1]
  Potency: inactive
[2]
  Potency: inactive
[3]
  Potency: 23.9 µM (active)
[4]
  Potency: 23.9 µM (active)
[5]
  Potency: 23.9 µM (active)
[6]
  Potency: 23.9 µM (active)
[7]
  Potency: 23.9 µM (active)
[9]
  Potency: inactive
[10]
  Potency: 23.9 µM (active)
[11]
  Potency: inactive
[17]
  Potency: inactive
[18]
  Potency: inactive
[15]
  Potency: inactive
[19]
  Potency: inactive

## Cc1ccnc2ccccc12
[1]
  Potency: inactive
[2]
  Potency: inactive
[3]
  max response: 6.48%
[4]
  Potency: inactive
[6]
  Potency: inactive
[7]
  Potency: inactive
[8]
  Potency: inactive
[16]
  Potency: inactive
[9]
  Potency: inactive
[10]
  Potency: inactive
[11]
  Potency: inactive
[12]
  Potency: inactive
[13]
  Potency: inactive
[17]
  Potency: inactive
[18]
  Potency: inactive
[14]
  Potency: inactive
[15]
  Potency: inactive
[19]
  Potency: inactive

## CCCCCCOC(=O)CCCCCCCC(=O)OCCCCCC
[1]
  Potency: inactive
[2]
  Potency: inactive
[3]
  max response: 1.87%
[4]
  Potency: inactive
[5]
  Potency: inactive
[6]
  Potency: inactive
[7]
  Potency: inactive
[8]
  Potency: inactive
[16]
  Potency: inactive
[9]
  Potency: inactive
[10]
  Potency: inactive
[11]
  Potency: inactive
[12]
  Potency: inactive
[17]
  Potency: inactive
[18]
  Potency: inactive
[14]
  Potency: inactive
[15]
  Potency: inactive
[19]
  Potency: inactive

## Cc1nc2ccccc2s1
[1]
  Potency: inactive
[2]
  Potency: inactive
[3]
  max response: 2.93%
[4]
  Potency: inactive
[5]
  Potency: inactive
[6]
  Potency: inactive
[7]
  Potency: inactive
[8]
  Potency: inactive
[16]
  Potency: inactive
[9]
  Potency: inactive
[10]
  Potency: inactive
[11]
  Potency: inactive
[12]
  Potency: inactive
[13]
  Potency: inactive
[17]
  Potency: inactive
[18]
  Potency: inactive
[14]
  Potency: inactive
[15]
  Potency: inactive
[19]
  Potency: inactive

## NC(=O)Nc1ccc(Cl)cc1
[1]
  Potency: inactive
[2]
  Potency: inactive
[3]
  max response: -8.17%
[20]
  Potency: inactive
[8]
  Potency: inactive
[16]
  Potency: inactive
[11]
  Potency: inactive
[12]
  Potency: inactive
[13]
  Potency: inactive
[17]
  Potency: inactive
[18]
  Potency: inactive
[14]
  Potency: inactive
[19]
  Potency: inactive

## O=C(CCCCCCC(=O)Nc1ccccc1)NO
[1]
  Potency: 2.68 µM (active)
[3]
  Potency: 2.39 µM (active)
[20]
  Potency: inactive
[4]
  Potency: inactive
[6]
  Potency: inactive
[7]
  Potency: 2.68 µM (active)
[8]
  Potency: inactive
[16]
  Potency: inactive
[9]
  Potency: inactive
[10]
  Potency: 2.68 µM (active)
[11]
  Potency: inactive
[13]
  Potency: 2.39 µM (active)
[18]
  Potency: inactive
[14]
  Potency: inactive
[15]
  Potency: inactive
[19]
  Potency: inactive

## Cc1ccc(/C=N/n2c(-c3ccccc3)csc2=S)cc1
[1]
  Potency: inactive
[2]
  Potency: inactive
[3]
  max response: -0.419%
[5]
  Potency: inactive
[6]
  Potency: inactive
[7]
  Potency: inactive
[8]
  Potency: inactive
[16]
  Potency: inactive
[9]
  Potency: inactive
[10]
  Potency: inactive
[11]
  Potency: inactive
[12]
  Potency: inactive
[13]
  Potency: inactive
[14]
  Potency: inactive
[15]
  Potency: inactive
[19]
  Potency: inactive

## CCc1cccc(N(C)C(N)=Nc2cccc3ccccc23)c1
[1]
  Potency: inactive
[2]
  Potency: inactive
[20]
  Potency: inactive
[5]
  Potency: inactive
[8]
  Potency: inactive
[9]
  Potency: inactive
[11]
  Potency: inactive
[12]
  Potency: inactive
[13]
  Potency: inactive
[18]
  Potency: inactive
[14]
  Potency: inactive
[15]
  Potency: inactive

## O=C(OCCOCCO)c1ccccc1Nc1cccc(C(F)(F)F)c1
[1]
  Potency: inactive
[2]
  Potency: inactive
[5]
  Potency: inactive
[8]
  Potency: inactive
[16]
  Potency: inactive
[9]
  Potency: inactive
[11]
  Potency: inactive
[12]
  Potency: inactive
[13]
  Potency: inactive
[17]
  Potency: inactive
[18]
  Potency: inactive
[14]
  Potency: inactive
[15]
  Potency: inactive
[19]
  Potency: inactive

## Cc1cc(S(=O)(=O)O)ccc1N=Nc1c(O)ccc2ccccc12
[1]
  Potency: inactive
[3]
  max response: -12.7%
[20]
  Potency: inactive
[4]
  Potency: inactive
[5]
  Potency: inactive
[6]
  Potency: inactive
[7]
  Potency: inactive
[8]
  Potency: inactive
[16]
  Potency: inactive
[9]
  Potency: inactive
[10]
  Potency: inactive
[11]
  Potency: inactive
[13]
  Potency: inactive
[17]
  Potency: inactive
[18]
  Potency: inactive
[15]
  Potency: inactive
[19]
  Potency: 34.4 µM (active)

Reference: PubChem BioAssay (Tox21)
